Test results as given in PubChem BioAssay AID1851 (National Center for Advancing Translational Sciences (NCATS), 2009).
Several values for one entry are separate records, joined by “and”; a condition that tells them apart may be missing. Equal values may be shown once. Out of some 16,000 compounds screened, about 4,000 (25%) were called active. Inconclusive results (about 26%) are left out. The call rests on the fitted dose curve; in most records, active means well fitted curve in the direction sought with a large enough effect; inconclusive means small, poorly fitted or top-dose-only effect, or effect the other way; inactive means no such curve, though single readings can be large or run the other way. These entries were drawn from the full list. A structure can be active in one record and inactive in another.
On the % scale 0 is the no-effect control and ±100 the full control effect.

What follows are compounds tested against Cytochrome P450 2C9 (Homo sapiens) (UniProt P11712) (assay: Cytochrome panel assay with activity outcomes). Conditions: recombinant CYP, pro-luciferin dealkylation, luminescence, p450-cyp2c9; series mostly up to 57.1 µM.
Sequence of Cytochrome P450 2C9 (Homo sapiens) (P11712 whole entry, looked up): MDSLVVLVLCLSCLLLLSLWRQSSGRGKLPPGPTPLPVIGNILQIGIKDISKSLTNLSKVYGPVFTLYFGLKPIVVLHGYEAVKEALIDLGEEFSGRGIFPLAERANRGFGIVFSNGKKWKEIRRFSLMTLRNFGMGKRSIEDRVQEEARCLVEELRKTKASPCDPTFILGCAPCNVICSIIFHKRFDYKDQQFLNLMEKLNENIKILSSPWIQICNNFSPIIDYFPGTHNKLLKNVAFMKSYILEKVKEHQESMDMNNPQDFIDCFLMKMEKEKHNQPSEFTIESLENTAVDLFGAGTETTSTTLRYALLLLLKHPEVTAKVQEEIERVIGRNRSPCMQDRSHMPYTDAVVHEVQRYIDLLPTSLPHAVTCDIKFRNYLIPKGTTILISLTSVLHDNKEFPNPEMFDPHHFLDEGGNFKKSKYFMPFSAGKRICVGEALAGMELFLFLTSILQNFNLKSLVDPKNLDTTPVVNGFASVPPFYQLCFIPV
With `NC(N)=N/N=C\c1ccc(O)c(C(=O)O)c1` the activity, negative = inhibition was 2.83% [at 11.4 µM] (inactive).
In the case of `CC(C)Cn1c(-c2nn(C)cc2Cl)n[nH]c1=S`, the AC50 is reported as “inactive”.
For `CC(C(=O)Nc1cccnc1)N1C(=O)C2C3C=CC(C3)C2C1=O` (stereo not given), the AC50 was “inactive”.
For `CN1CCN(c2ncc3nc(-c4cn(C)c5ccccc45)c(=O)n(-c4ccccc4)c3n2)CC1`, the AC50 was “inactive”.
For `C[C@@H]1c2ccccc2CN1CC1=NCCN1`, the AC50 was “inactive”.
For `O=C1C(=O)c2ccccc2C(O)=C1C(CCc1ccccc1)C1=C(O)c2ccccc2C(=O)C1=O`, the AC50 was 3.16 µM (active).
For `COCCNC(=O)CSc1nc2ccc(N3CCOCC3)cc2c(=O)n1Cc1ccc(OC)cc1`, the AC50 was 5.62 µM (active).
In the case of `C[C@]1(OC(=O)/C=C\c2ccccc2)C[C@@H](O)[C@@]2(O)C=CO[C@@H](O[C@H]3O[C@@H](CO)[C@@H](O)[C@@H](O)[C@@H]3O)[C@H]21`, the AC50 is reported as “inactive”.
With `O=C(CCCCC(=O)Nc1c(I)cc(I)c(C(=O)O)c1I)Nc1c(I)cc(I)c(C(=O)O)c1I` the AC50 was “inactive”.
In the case of `CC1(CCC#N)N=C(SCCC#N)N(c2ccccc2)C1=O` (stereo not given), the AC50 is reported as “inactive”.
For `CN[C@H]1[C@@H](O[C@@H]2[C@H](O[C@@H]3[C@@H](O)[C@@H](O)[C@@H](N=C(N)N)[C@@H](O)[C@@H]3N=C(N)N)O[C@H](C)[C@@]2(O)C=O)O[C@@H](CO)[C@@H](O)[C@H]1O`, the activity, negative = inhibition was 3.44% [at 25.6 µM] (inactive).
For `Cc1nnc(SCC(=O)N2CC(=O)Nc3ccccc32)n1Cc1ccccc1`, the AC50 was “inactive”.
`COc1ccc([C@H]2Sc3ccccc3N(CCN(C)C)C(=O)[C@H]2OC(C)=O)cc1` was tested, and the AC50 was “inactive”.
In the case of `COc1ccc(-n2c(=O)[nH]cc(C(=O)Nc3ccc4c(c3)OCCO4)c2=O)cc1`, the AC50 is reported as 7.08 µM (active).
`Cc1noc(NS(=O)(=O)c2ccc(N)cc2)c1C` was tested, and the activity, negative = inhibition was 2.14% [at 25.6 µM] (inactive).
For `O=c1c2cnn(-c3ccccc3)c2nnn1/N=C/c1cccnc1`, the AC50 was “inactive”.
For `COC(=O)c1c(NC(C)=O)sc(Cc2ccccc2)c1C`, the AC50 was 10 µM (active).
In the case of `Cc1cc2c(c(=O)o1)[C@@H](O)[C@H]1O[C@@H]1C2=O`, the activity, negative = inhibition is reported as -1.55% [at 11.4 µM] (inactive).
For `O=C(O)CSCNC(=O)CC12CC3CC(CC(C3)C1)C2`, the AC50 was “inactive”.
`NC(N)=NC(=O)c1nc(Cl)c(N)nc1N` was tested, and the AC50 was “inactive”.
With `O=C(NCCC[N+]1=CC=N[C@H]1c1ccccc1)N1CCCc2nc(-c3ccc(Br)cc3)ccc21` the activity, negative = inhibition was -48.1% [at 11.4 µM] (inactive).
`CC(=O)Nc1ccc(NC(=O)CC2Nc3cccc4cccc(c34)NC2=O)cc1` (stereo not given) was tested, and the AC50 was 5.01 µM (active).
For `COc1ccc(N2CCC(CNC(=O)Nc3ccc(OC)cc3OC)C2)cc1` (stereo not given), the AC50 was 17.8 µM (active).
In the case of `CCOC(=O)N1CCC(NC(=O)C2CCN(S(=O)(=O)N3CCCC3)CC2)CC1`, the AC50 is reported as “inactive”.
`Cc1cccc(CSCCNC(=O)c2ccc(N(C)S(=O)(=O)c3ccccc3)cc2)c1` was tested, and the AC50 was 0.562 µM (active).
With `CCNc1ncc2nc(-c3cccc(C#N)c3)c(=O)n(C)c2n1` the AC50 was “inactive”.
`CC1(C)CC2(CC(c3cccs3)c3cc(Cl)c(O)cc3O2)NC(=S)N1` (stereo not given) was tested, and the AC50 was 1 µM (active).
`Cc1noc(NS(=O)(=O)c2cccc3c(N(C)C)cccc23)c1C` was tested, and the AC50 was 0.631 µM (active).
In the case of `O=C(N/N=C/c1cccc(OC2CSC2)c1)c1ccccc1O`, the AC50 is reported as “inactive”.
For `Cn1ncc([N+](=O)[O-])c1C(=O)N1CCOCC1`, the AC50 was “inactive”.
`Nc1nc2n[nH]nc2c(=O)[nH]1` was tested, and the AC50 was “inactive”.
In the case of `COc1ccc(S(=O)(=O)N2CCCCCC2)cc1N(C)S(=O)(=O)c1ccc(Cl)cc1`, the AC50 is reported as 4.47 µM (active).
`Cn1c(CN2CCCCC2)nc2cc(NC(=O)c3ccc(Cl)cc3)ccc21` was tested, and the AC50 was “inactive”.
`O=c1c(-c2ccccc2)nc2cnc(N3CCOCC3)nc2n1-c1ccccc1` was tested, and the AC50 was “inactive”.
With `N#Cc1ccc(-c2ccc(F)cc2)nc1Oc1ccc(Cl)c(Cl)c1` the AC50 was “inactive”.
`O=c1c2ccccc2nc2n1C(CSCc1cccc(C(F)(F)F)c1)CS2` (stereo not given) was tested, and the AC50 was 2 µM (active).
In the case of `O=C(c1cnccn1)N1CCC[C@@]2(CCN(c3ccccn3)C2)C1`, the AC50 is reported as “inactive”.
With `CSC(=N)N` the AC50 was “inactive”.
In the case of `Clc1ccccc1NN(Cc1ccncc1)c1ccccc1Cl`, the AC50 is reported as 1.58 µM (active).
For `COc1cc2ccc(=O)oc2cc1O`, the activity, negative = inhibition was -27.8% [at 25.6 µM] (inactive).
`CN1CCCC2(CCN(C(=O)c3cnccn3)CC2)C1` was tested, and the AC50 was “inactive”.
For `CCOC(=O)N/N=C\c1ccc([N+](=O)[O-])o1`, the AC50 was “inactive”.
In the case of `C/C(=N\NC(=O)c1ccc(Br)cc1)c1ccccc1`, the AC50 is reported as “inactive”.
In the case of `Cc1cc(Cc2cc(C)cc(C(C)(C)C)c2O)c(O)c(Cc2cc(C)cc(C(C)(C)C)c2O)c1`, the AC50 is reported as 3.16 µM (active).
For `O=C(CN1CCN(C2CCCCC2)CC1)NCCC1=CCCCC1`, the AC50 was “inactive”.
`O=C(CN(Cc1ccccc1Cl)C(=O)c1ccc(CN2CCOCC2)o1)NCC1CCCO1` (stereo not given) was tested, and the AC50 was “inactive”.
In the case of `COc1cccc(Cn2c(=O)c(-c3cc(F)cc(F)c3)nc3cnc(N4CCNCC4)nc32)c1`, the AC50 is reported as 7.94 µM (active).
`CCc1ccc(N2CC(C(=O)NC3=NCCS3)CC2=O)cc1` (stereo not given) was tested, and the AC50 was 12.6 µM (active).
`CCc1ccc(NC(=O)Cn2nc(C(F)(F)F)c3c2CCC3)cc1` was tested, and the AC50 was “inactive”.
`Cc1cc(C(=O)CSc2nnc(-c3ccccc3)o2)c(C)n1CC1COc2ccccc2O1` (stereo not given) was tested, and the AC50 was 3.55 µM (active).
In the case of `COc1ccc(C(=O)N2CCC3(CC2)CN(C(=O)Nc2ccccc2)C3)cc1`, the AC50 is reported as “inactive”.
With `O=C(O)/C=C\C(=O)Nc1ncn[nH]1` the activity, negative = inhibition was -8.21% [at 11.4 µM] (inactive).
In the case of `COc1ccc2c(c1)c(CC(=O)N1CCOCC1)c(C)n2C(=O)c1ccc(Cl)cc1`, the AC50 is reported as “inactive”.
In the case of `Cc1ccc(S(=O)(=O)N[C@H]2COC(=O)[C@@H](Cc3ccccc3)NC(=O)[C@@H](C)COC(=O)C/C=C\[C@@H]2C)cc1`, the activity, negative = inhibition is reported as 7.81% [at 11.4 µM] (inactive) and -8.92% [at 11.4 µM] (inactive).
For `COc1ccc(C)cc1NC(=O)CSc1nnc(-c2ccc(OC)c(OC)c2)n1N`, the AC50 was “inactive”.
For `N#Cc1nc(COc2ccccc2Cl)oc1NCc1ccco1`, the AC50 was 1.78 µM (active).
`COc1ccc(NC(=O)c2ccc(-c3ccc(-c4noc(C)n4)cc3C)cc2)cc1N1CCN(C)CC1` was tested, and the AC50 was “inactive and 7.94 µM (active)”.
In the case of `O[C@@H](c1cc(C(F)(F)F)nc2c(Cl)cc(Cl)cc12)[C@@H]1CCCCN1`, the activity, negative = inhibition is reported as 0.514% [at 11.4 µM] (inactive).
In the case of `CC(C)CN(CC(C)C)C1=N/C(=C\c2ccco2)C(=O)N1c1ccccc1`, the AC50 is reported as 3.98 µM (active).
In the case of `NCCCCN`, the AC50 is reported as “inactive”.
In the case of `Cc1ccc(NC(=O)NNC(=O)C2CC(c3cccnc3)=NO2)cc1` (stereo not given), the AC50 is reported as “inactive”.
`CC(=O)c1cnc2c(C(=O)O)cnn2c1C` was tested, and the AC50 was “inactive”.
`Cc1ccc2nc(SCC(=O)NCc3cccs3)c(C#N)cc2c1` was tested, and the AC50 was “inactive”.
With `CCCC(=O)NNC(=O)Nc1ccccc1` the AC50 was “inactive”.
With `CCCCNc1nc(-c2ccccc2)c(C(=O)OCC)cc1C#N` the AC50 was 3.16 µM (active).
With `CCOc1ccc(/C=C/C2=Cc3c(sc(NC(=O)CSc4n[nH]c(N)n4)c3C#N)C(C)(C)C2)cc1` the AC50 was 10 µM (active).
In the case of `CC(=O)C=NCC(=O)O`, the activity, negative = inhibition is reported as -1.6% [at 11.4 µM] (inactive).
For `CC(=O)c1ccc(S(=O)(=O)NC(=O)NC2CCCCC2)cc1`, the activity, negative = inhibition was -9.98% [at 25.6 µM] (inactive).
For `CC(C)=CCC/C(C)=C/CO/N=C1/[C@H]2O[C@@H]2[C@@H](O)[C@H]2[C@H]1CCn1c(=O)n(Cc3cc4c(cc3Cl)OCO4)c(=O)n12`, the activity, negative = inhibition was -2.9% [at 11.4 µM] (inactive).
In the case of `O=C1CCCC2=C1C(c1ccc(OS(=O)(=O)c3ccc(Cl)cc3)cc1)C1=C(CCCC1=O)O2`, the AC50 is reported as 7.08 µM (active).
For `Cc1cccn2c(=O)c3cc(C(=O)N4COCC4(C)C)n(C)c3nc12`, the AC50 was “inactive”.
`CCCCCCCCCCCCCCC[C@H](O)[C@H](N)CO` was tested, and the AC50 was “inactive”.
With `CNc1cc(CS(=O)c2ccccc2)nc(-c2ccccc2)n1` (stereo not given) the AC50 was “inactive”.
For `CCCCCC1=C2CNC(CCC)(C(=O)OC)C=C2C(C)C1=O` (stereo not given), the AC50 was 10 µM (active).
`Cc1ccc(NC(=O)CSCC(=O)Nc2ccc(N3CCOCC3)c(Cl)c2)cc1` was tested, and the AC50 was 5.01 µM (active).
In the case of `CCN(CC)CCNC(=O)c1cc(Br)c(N)cc1OC`, the AC50 is reported as “inactive”.
With `CCOC(=O)CC(=O)CSc1nc(-c2cccnc2)cc(C)c1C#N` the AC50 was 1.26 µM (active).
`NC(N)=NNC(=O)C(=O)O` was tested, and the activity, negative = inhibition was -4.6% [at 11.4 µM] (inactive).
With `O=C(NCC1COc2ccccc2O1)C1C2C=CC3(CN(Cc4cccs4)C(=O)C13)O2` (stereo not given) the AC50 was 31.6 µM (active).
For `O=C1C(=O)N(c2cccc(Cl)c2)C(c2ccccc2[N+](=O)[O-])/C1=C(\O)c1ccccc1` (stereo not given), the AC50 was 2 µM (active).
With `O=C(Oc1ccccc1)N1CCC[C@@]2(CCN(c3ccncc3)C2)C1` the AC50 was 10 µM (active).
With `CCC/C=C(\CCC)C(NS(=O)(=O)c1ccccc1)c1ccc(C(F)(F)F)cc1` (stereo not given) the AC50 was 10 µM (active).
In the case of `O=C(NCc1ccco1)Nc1cccs1`, the AC50 is reported as 11.2 µM (active).
`C=CCSc1ccsc1C(=O)O` was tested, and the AC50 was “inactive”.
With `Cc1nc2cnc(N(C)C)nc2n(CCc2ccccc2)c1=O` the AC50 was 12.6 µM (active).
With `COc1ccc2c(c1)c(CC(=O)O)c(C)n2C(=O)c1ccccc1` the AC50 was 10 µM (active).
In the case of `CCN1C(=O)C(CC(=O)Nc2ccc(Br)cc2)N(CCCc2ccccc2)C1=S` (stereo not given), the AC50 is reported as 0.708 µM (active).
For `CCCCc1cc2ccccc2c(OCCN(C)C)n1`, the activity, negative = inhibition was -4.88% [at 25.6 µM] (inactive).
`COC(=O)[C@@]1(Cc2ccc(F)cc2)[C@H]2c3cc(C(=O)N4CCCC4)n(Cc4ccc(OC(F)(F)F)cc4)c3C[C@H]2CN1C(=O)c1ccccc1` was tested, and the AC50 was 6.31 µM (active).
In the case of `O=C1CN(c2nc(-c3ccccc3)c3cc(Br)ccc3n2)c2ccccc2N1`, the AC50 is reported as “inactive”.
In the case of `CN(CC(=O)O)Cc1c(O)c(Cl)cc(Cl)c1Cl`, the activity, negative = inhibition is reported as 13.6% [at 11.4 µM] (inactive).
In the case of `CCc1cc2cc(C)c(C)cc2nc1SCC(=O)NNC(=O)c1ccco1`, the AC50 is reported as “inactive”.
With `COc1ccc(C(=O)N2CC3(CC(c4ccc(Cl)cc4)=NO3)C[C@H]2C(=O)NCC(N)=O)cc1` (stereo not given in full) the AC50 was “inactive”.
With `Cc1nc(SCC(=O)c2cc3ccccc3oc2=O)c(C#N)c(C)c1C(=O)Nc1ccccc1` the AC50 was 0.794 µM (active).
`O=C(c1ccccc1)[C@@H]1O[C@H]1c1ccc(-c2ccccc2)cc1` was tested, and the AC50 was 12.6 µM (active).
